# Compounds without any hit were thinned out: in the full panel of roughly 83,000, 20% have a hit.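 The endpoint reported here, percent growth, reads 100 for growth as untreated, 0 for no net growth and -100 for all cells dead.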 Values without a mark were called inactive. Activity calls are given as the source filed them. How the source made its calls: active means growth percent below 10; inactive means the rest.
# Columns and labels:
# Test in all cases: NCI-60 one-dose screen, 48 h (100 = growth as untreated, 0 = no growth, -100 = all killed)
# Conditions in all cases: 10 µM unless noted
# [1] = tested on: HCT-15 colon
# [2] = tested on: HT29 colon
# [3] = tested on: SNB-75 CNS
# [4] = tested on: SNB-19 CNS
# [5] = tested on: U251 CNS
# [6] = tested on: PC-3 prostate
# [7] = tested on: SK-MEL-5 melanoma
# [8] = tested on: UACC-62 melanoma
# [9] = tested on: LOX IMVI melanoma
# [10] = tested on: SK-MEL-28 melanoma
Structure (SMILES),growth [1],growth [2],growth [3],growth [4] [%],growth [5],growth [6] [%],growth [7],growth [8],growth [9],growth [10] [%]
O=[N+]([O-])c1c(S(=O)(=O)O)cc2cc(S(=O)(=O)O)ccc2c1[N+](=O)[O-],101%,103%,98.1%,108,100%,100,100%,97%,94.3%,103
Cc1cccc(NC(=O)c2sc3nc4c(cc3c2N)CCCC4)c1,23.9%,15.4%,34.5%,50.5,34.4%,26.6,33.9%,26.5%,40.3%,53
COc1ccc(/C=C/C(=O)/C=C/c2cc3ccc(Cl)cc3[nH]c2=O)cc1,87.4%,80.6%,76.2%,80.9,53.3%,76.1,98.6%,72.1%,48.5%,103
Cc1ccc(Oc2nc3ccccc3cc2-c2nnc(Cn3c(COc4ccccc4)nc4ccccc43)o2)cc1,17.5%,4.53% (active),54.9%,52.4,43%,46.2,80.5%,50.8%,19.6%,90.9
CC1CCN(C(=O)CSc2nc3sc4c(c3c(=O)[nH]2)CCCC4)CC1,102%,116%,99.5%,106,95.5%,100,91.8%,105%,86.4%,125
COc1ccc2c(c1)C=CC(C#N)N2C(=O)c1ccccc1 (stereo not given),9.74% (active),5.77% (active),-14.7% (active),43.8,28.6%,19,-6.27% (active),26.3%,20%,58.9
C#CCN1C(=O)/C(=c2\sc3n(c2=O)C2C(NN=3)N(CC)C(=O)N2CC)c2ccccc21 (stereo not given),16%,7.7% (active),-25.2% (active),28,11.2%,22.7,12.4%,25.2%,27.1%,43.4
COc1cc(CCn2nnc3c(Nc4ccc(N5CCOCC5)cc4)ncnc32)cc(OC)c1,93.6%,99.3%,94.2%,93.3,95.6%,72.1,93.6%,91.5%,97.5%,97
CC(C)C[C@H](NC(=O)Cn1ccc(NCc2ccccc2)cc1=O)B(O)O,23.5%,-15.2% (active),56.9%,42.2,44.6%,49.2,-9.84% (active),4% (active),-65.5% (active),27.4
Cc1cc(Cl)ccc1OC(C)C(=O)Nc1nnc(C2CC2)s1 (stereo not given),119%,66.4%,104%,95.6,101%,99.2,74%,85.5%,95.4%,120
CCSc1nnc(NC(=O)COc2ccc(Cl)cc2C)s1,102%,115%,110%,95.2,99.4%,104,97.3%,98.7%,93.8%,114
COc1ccc2c(c1)C(C)Cc1c(N(C)C)ncnc1N2C (stereo not given),23.7%,11.6%,14.3%,40.5,28%,26.4,19.4%,27.6%,42.4%,59.3
Cc1cnc(NC(=O)C(Cc2ccccc2)NC(=O)c2ccccc2)s1 (stereo not given),79.9%,55%,83.6%,93.3,92.2%,70.7,25.5%,62.2%,55.9%,88.9
Cc1cc2c(C(C)C)c(O)c(O)c(C=NCCCCC(=O)O)c2c(O)c1-c1c(C)cc2c(C(C)C)c(O)c(O)c(C=NCCCCC(=O)O)c2c1O,34.7%,46.6%,62.1%,30.9,24%,29.2,49.4%,59.2%,43.4%,64.2
COc1cc2nc(Cl)nc(NCCO)c2cc1OC,99%,110%,86.1%,104,96.5%,93.4,102%,108%,97.7%,112
COc1cccc2cc(-c3cc4ccccc4[nH]3)c(=NC(=O)c3ccc(Cl)cc3)oc12,43.3%,64.4%,5.92% (active),53.5,43.9%,38.5,81.7%,73.8%,75.5%,82.2
O=c1[nH]c(CN2CCN(c3ccccc3F)CC2)nc2sc3c(c12)CCC3,112%,106%,87.8%,106,104%,102,107%,91.9%,99.2%,117
COc1ccc(-c2cn[nH]c2-c2cc(OC)c3c(c2)OCCO3)cc1,20.7%,1.7% (active),-5.75% (active),60.4,16.4%,28.4,25.4%,37.6%,30.2%,49.3
CCn1c(=O)c2c(=O)c3c4c(oc3oc2c2ccccc21)C(=O)c1ccccc1C4=O,79.6%,63%,120%,90.2,57.7%,42.4,67.4%,64%,32.4%,107
COc1cc2c(cc1OCCCCn1c(-c3cc(=O)c4ccccc4o3)nc3ccccc31)N=C[C@@H]1CCCN1C2=O,106%,102%,101%,93.1,75.3%,94.9,93.6%,99.4%,68.5%,124
COc1cc(CCn2nnc3c(NCCCCO)ncnc32)cc(OC)c1,102%,112%,84.4%,106,99.5%,88.3,99.1%,104%,102%,109
O=C(C[N+](=O)[O-])c1ccc(Cl)cc1,103%,113%,94.9%,111,107%,97.3,104%,101%,96.4%,106
O=C(c1c[nH]c2ccccc12)C(Sc1nc2ccccc2c(=O)[nH]1)c1ccccc1 (stereo not given),104%,71.3%,90.6%,102,101%,94.1,99.8%,102%,95.3%,117
CCC(c1cccc(Br)c1)C(C(=O)O)c1ccc(OC)cc1 (stereo not given),83.5%,106%,96%,104,90.4%,90.2,94.6%,82.9%,95.8%,95.8
COC(=O)CCCCCN=Cc1c(O)c(O)c(C(C)C)c2cc(C)c(-c3c(C)cc4c(C(C)C)c(O)c(O)c(C=NCCCCCC(=O)OC)c4c3O)c(O)c12,17.2%,4.21% (active),46.9%,20.6,3.85% (active),14,32.3%,25%,13.7%,33
Cc1ccc2nc(-c3c(N)n[nH]c3CCCO)[nH]c(=O)c2c1,106%,104%,91%,106,105%,92.3,105%,100%,101%,115
Cc1ccc(S(=O)(=O)OC2COCOC2C(OS(=O)(=O)c2ccc(C)cc2)C2OCOCC2OS(=O)(=O)c2ccc(C)cc2)cc1 (stereo not given),107%,98.7%,115%,108,102%,97.6,99.9%,98.3%,103%,118

# From PubChem BioAssay (NCI)
